# Measurements: article PMC11062922 (Nature Chemical Biology, 2023)
# Read-outs that look alike come from different tables or passages of the source.
# Key:
# [1] = tested on: SIK2; conditions: compound concentrations:3nM, 10nM, 30nM, 100nM, 300nM, 1000nM, 3000nM, 30000nM,R2:0.98900734002019797,slope:1.1146515084845601,EC50 Standard Error, by the legend:Standard error of the EC50 estimation as provided by the drc package.
# [2] = tested on: SLK; conditions: compound concentrations:3nM, 10nM, 30nM, 100nM, 300nM, 1000nM, 3000nM, 30000nM,R2:0.98664495046468503,slope:1.29889224696913,EC50 Standard Error, by the legend:Standard error of the EC50 estimation as provided by the drc package.
# [3] = tested on: STK10; conditions: compound concentrations:3nM, 10nM, 30nM, 100nM, 300nM, 1000nM, 3000nM, 30000nM,R2:0.96114701391993196,slope:1.3567914051898999,EC50 Standard Error, by the legend:Standard error of the EC50 estimation as provided by the drc package.
# [4] = tested on: STK11; conditions: compound concentrations:3nM, 10nM, 30nM, 100nM, 300nM, 1000nM, 3000nM, 30000nM,R2:0.98533886968205897,slope:6.0517648666997097,EC50 Standard Error, by the legend:Standard error of the EC50 estimation as provided by the drc package.
# [5] = tested on: STK26; conditions: compound concentrations:3nM, 10nM, 30nM, 100nM, 300nM, 1000nM, 3000nM, 30000nM,R2:0.89438319987914305,slope:6.7801376871061398,EC50 Standard Error, by the legend:Standard error of the EC50 estimation as provided by the drc package.
# [6] = tested on: STK3; conditions: compound concentrations:3nM, 10nM, 30nM, 100nM, 300nM, 1000nM, 3000nM, 30000nM,R2:0.98274097972393204,slope:1.3616846231778099,EC50 Standard Error, by the legend:Standard error of the EC50 estimation as provided by the drc package.
# [7] = tested on: STK4; conditions: compound concentrations:3nM, 10nM, 30nM, 100nM, 300nM, 1000nM, 3000nM, 30000nM,R2:0.95767016983562303,slope:1.48085900140722,EC50 Standard Error, by the legend:Standard error of the EC50 estimation as provided by the drc package.
# [8] = tested on: TGFBR2; conditions: compound concentrations:3nM, 10nM, 30nM, 100nM, 300nM, 1000nM, 3000nM, 30000nM,R2:0.91957544903751998,slope:0.85257672285703501,EC50 Standard Error, by the legend:Standard error of the EC50 estimation as provided by the drc package.
# [9] = tested on: AGK; set-up: species or system human, MV4-11 + K-562 + COLO205 + SK-N-BE2 + OVCAR-8; conditions: read-out: apparent Kd, compound concentrations: 100 nM and 1000 nM (sheet 'Samples'), n = 1
# [10] = tested on: ARAF; set-up: species or system human, MV4-11 + K-562 + COLO205 + SK-N-BE2 + OVCAR-8; conditions: read-out: apparent Kd, compound concentrations: 100 nM and 1000 nM (sheet 'Samples'), n = 1
# [11] = tested on: BMPR1A; set-up: species or system human, MV4-11 + K-562 + COLO205 + SK-N-BE2 + OVCAR-8; conditions: read-out: apparent Kd, n = 1
# [12] = tested on: BRAF; set-up: species or system human, MV4-11 + K-562 + COLO205 + SK-N-BE2 + OVCAR-8; conditions: read-out: apparent Kd, compound concentrations: 100 nM and 1000 nM (sheet 'Samples'), n = 1
# [13] = tested on: ERBB3; set-up: species or system human, MV4-11 + K-562 + COLO205 + SK-N-BE2 + OVCAR-8; conditions: read-out: apparent Kd, compound concentrations: 100 nM and 1000 nM (sheet 'Samples'), n = 1
# [14] = tested on: FECH; set-up: species or system human, MV4-11 + K-562 + COLO205 + SK-N-BE2 + OVCAR-8; conditions: read-out: apparent Kd, compound concentrations: 100 nM and 1000 nM (sheet 'Samples'), n = 1
# [15] = tested on: MAP2K3; set-up: species or system human, MV4-11 + K-562 + COLO205 + SK-N-BE2 + OVCAR-8; conditions: read-out: apparent Kd, compound concentrations: 100 nM and 1000 nM (sheet 'Samples'), n = 1
# [16] = tested on: MAP3K2; set-up: species or system human, MV4-11 + K-562 + COLO205 + SK-N-BE2 + OVCAR-8; conditions: read-out: apparent Kd, compound concentrations: 100 nM and 1000 nM (sheet 'Samples'), n = 1
# [17] = tested on: MAP3K5; set-up: species or system human, MV4-11 + K-562 + COLO205 + SK-N-BE2 + OVCAR-8; conditions: read-out: apparent Kd, compound concentrations: 100 nM and 1000 nM (sheet 'Samples'), n = 1
# [18] = tested on: PIK3C2B; set-up: species or system human, MV4-11 + K-562 + COLO205 + SK-N-BE2 + OVCAR-8; conditions: read-out: apparent Kd, compound concentrations: 100 nM and 1000 nM (sheet 'Samples'), n = 1
# [19] = tested on: PYGL; set-up: species or system human, MV4-11 + K-562 + COLO205 + SK-N-BE2 + OVCAR-8; conditions: read-out: apparent Kd, compound concentrations: 100 nM and 1000 nM (sheet 'Samples'), n = 1
# [20] = tested on: ZAK; set-up: species or system human, MV4-11 + K-562 + COLO205 + SK-N-BE2 + OVCAR-8; conditions: read-out: apparent Kd, compound concentrations: 100 nM and 1000 nM (sheet 'Samples'), n = 1
molecule,measurement,setting,value
TAK659,EC50,[1],260 nM
same,Kd,[1]; read-out: apparent Kd,140 nM
same,EC50,[2],516 nM
same,Kd,[2]; read-out: apparent Kd,516 nM
same,EC50,[3],725 nM
same,Kd,[3]; read-out: apparent Kd,725 nM
same,EC50,[4],1150 nM
same,Kd,[4]; read-out: apparent Kd,1150 nM
same,EC50,[5],363 nM
same,Kd,[5]; read-out: apparent Kd,275 nM
same,EC50,[6],742 nM
same,Kd,[6]; read-out: apparent Kd,683 nM
same,EC50,[7],628 nM
same,Kd,[7]; read-out: apparent Kd,567 nM
same,EC50,[8],3720 nM
same,Kd,[8]; read-out: apparent Kd,2960 nM
Cn1ncc2c(N)ncnc21 [SKF-18267],potency estimated from few doses,[9]; CATDS: 3.9029734313372399E-3,1420 nM
same,potency estimated from few doses,[10]; CATDS: 4.8255610001080402E-3,874 nM
same,potency estimated from few doses,"[11]; compound concentrations: 100 nM and 1000 nM (sheet 'Samples'), CATDS: 5.9129989995003003E-3",595 nM
same,potency estimated from few doses,[12]; CATDS: 3.54255463702716E-3,1870 nM
same,potency estimated from few doses,[13]; CATDS: 3.9998602619286698E-3,1340 nM
same,potency estimated from few doses,[14]; CATDS: 4.0094324755209198E-3,1330 nM
same,potency estimated from few doses,[15]; CATDS: 4.14742483783686E-3,1220 nM
same,potency estimated from few doses,[16]; CATDS: 4.2783500511549997E-3,1140 nM
same,potency estimated from few doses,[17]; CATDS: 4.32123334572214E-3,1110 nM
same,potency estimated from few doses,[18]; CATDS: 6.2624130491241497E-3,539 nM
same,potency estimated from few doses,[19]; CATDS: 4.6532954394714601E-3,943 nM
same,potency estimated from few doses,[20]; CATDS: 4.0930423662174304E-3,1260 nM
CCn1c(-c2cccnc2O)nc2cnccc21 [SB-736715],potency estimated from few doses,[19]; CATDS: 1.35129561389799E-2,1630 nM
Cl.Cl.NC(CNC(=O)c1cc(Br)c(-c2ccnc3[nH]ccc23)s1)c1ccccc1.NC(CNC(=O)c1cc(Br)c(-c2ccnc3[nH]ccc23)s1)c1ccccc1 (stereo not shown) [GSK1322949A],potency estimated from few doses,[9]; CATDS: 3.3484364918531399E-2,953 nM
same,potency estimated from few doses,[10]; CATDS: 6.3043035692660204E-2,316 nM
CNCc1ccc(-c2cc(-c3nc(-c4ccc(S(=O)(=O)C(C)C)cc4)cnc3N)on2)cc1 [VE-822],potency estimated from few doses,[11]; compound concentrations:100 nM and 1000 nM (sheet 'Samples'),764 nM
O=C1N=C(NCCCc2ccccc2)S/C1=C\c1ccc2ncccc2c1 [RO4493941-000],potency estimated from few doses,[14]; CATDS: 5.9450857327724899E-2,1950 nM
O=C(O)C(F)(F)F.O=C(O)C(F)(F)F.O=c1[nH]ccc2nc(N[C@@H]3CCCNC3)nc(Nc3ccc(S(=O)(=O)N4CCOCC4)cc3)c12.O=c1[nH]ccc2nc(N[C@@H]3CCCNC3)nc(Nc3ccc(S(=O)(=O)N4CCOCC4)cc3)c12 [GSK2177277A],potency estimated from few doses,[15]; CATDS: 6.4169710439364001E-3,1550 nM
same,potency estimated from few doses,[16]; CATDS: 7.1783793001346102E-3,889 nM
CNc1nccc(-c2ccc3c(N)n[nH]c3c2)n1 [GSK2206003A],potency estimated from few doses,[13]; CATDS: 5.0565668903585798E-2,1580 nM
CC(C)N1CC(=O)N(C)c2cnc(Nc3cccc(S(=O)(=O)CCN4CCOCC4)c3)nc21 [BI00009348],potency estimated from few doses,[17]; CATDS: 5.27372855942096E-2,1550 nM
same,potency estimated from few doses,[20]; CATDS: 5.0114665499168799E-2,1820 nM
CNCC1CCn2c(c(C3=C(c4cn(C)c5ccccc45)C(=O)NC3=O)c3ccccc32)C1 (stereo not shown) [RO0318676-000],potency estimated from few doses,[12]; CATDS: 2.6106742003508401E-2,2340 nM
CCC(CC)(CC)n1cnc2c(N)ncnc21 [SKF-97620],potency estimated from few doses,[18]; CATDS: 4.5061031673298398E-2,395 nM
